The record followed here is PubChem BioAssay (NCI).

Among the test systems are NCI-H23 lung; NCI-H226 lung; NCI-H322M lung; HOP-62 NSCLC; NCI-H460 lung; HOP-92 NSCLC; NCI-H522 lung; A549/ATCC NSCLC; 786-0 renal; COLO 205 colon; DU-145 prostate; K-562 leukemia; MALME-3M melanoma; MDA-MB-231 breast; RXF 393 renal; SF-268 CNS; SF-295 CNS; SF-539 CNS; UACC-257 melanoma; M14 melanoma.
What all share (assay): NCI-60 one-dose screen, 48 h (100 = growth as untreated, 0 = no growth, -100 = all killed)
Common to all, as to conditions: 10 µM unless noted

The structures appear in SMILES notation. About 83,000 compounds went through this panel and 20% of them were active in at least one assay; those are over-represented in the sample as a whole.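 Activity criterion: percent growth below 10, measured after cells in 96-well plates were exposed to a single compound concentration for 48 hours.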 Values without a mark were called inactive. The source made the active and inactive calls.

With `C#CC(=O)Nc1cccc2c1cc(C)n2-c1nc2c(c(NCc3ccccc3)n1)CCCC2`, the growth in the assay with NCI-H23 lung was -43.1% (active); in the assay with NCI-H226 lung, -40.2% (active); in the assay on NCI-H322M lung, -82.4% (active); with HOP-62 NSCLC, -46.8% (active); with NCI-H460 lung it was -48.3% (active); in the assay with HOP-92 NSCLC it was -53.8% (active). Further, the growth is -82.2% (active) in the assay on NCI-H522 lung; -46.5% (active) with A549/ATCC NSCLC; -53.1% (active) in the assay on 786-0 renal; -69.1% (active) in the assay on COLO 205 colon; -97.1% (active) in the assay with DU-145 prostate; -13.5% (active) in the assay with K-562 leukemia. In addition, the growth in the assay on MALME-3M melanoma is -64.4% (active); in the assay with MDA-MB-231 breast, -53% (active); in the assay on RXF 393 renal, -94.4% (active); with SF-268 CNS, -29.7% (active); in the assay on SF-295 CNS it was -85.4% (active); in the assay with SF-539 CNS it was -79.7% (active). The figures for the growth in the assay with UACC-257 melanoma and with M14 melanoma were -73% (active) and -65.3% (active), respectively.
For `CCN(CC)S(=O)(=O)c1cccc([N+](=O)[O-])c1`, the growth in the assay on NCI-H23 lung was 102%; in the assay on NCI-H226 lung, 85.3%; in the assay with NCI-H322M lung, 104%; in the assay on HOP-62 NSCLC it was 74.5%; in the assay with NCI-H460 lung, 99.5%; in the assay on HOP-92 NSCLC, 87.9%. Besides, the growth was 72.3% in the assay on NCI-H522 lung; 65.3% in the assay on A549/ATCC NSCLC; 89.4% in the assay with 786-0 renal; 102% in the assay with COLO 205 colon; 117% in the assay on DU-145 prostate; 96% in the assay with K-562 leukemia. The growth is 99.2% in the assay on MALME-3M melanoma; 105% in the assay with MDA-MB-231 breast; 93.4% with SF-268 CNS; 94.4% with SF-295 CNS; 98.9% in the assay on SF-539 CNS; 67% in the assay with UACC-257 melanoma. In the assay with M14 melanoma, the growth was 84.9%.
As to `Cc1ccc(C2CC(c3cccc(Nc4ccncc4)c3)=NN2c2ccc(Cl)cc2)cc1` (stereo not drawn), the growth is -83.2% (active) in the assay on NCI-H23 lung; -38.8% (active) in the assay on NCI-H226 lung; -99.7% (active) with NCI-H322M lung; -65.9% (active) in the assay on HOP-62 NSCLC; -76.1% (active) in the assay on NCI-H460 lung; -90.3% (active) with HOP-92 NSCLC. Further, the growth with NCI-H522 lung was -71.2% (active); in the assay on A549/ATCC NSCLC it was -34.5% (active); in the assay on 786-0 renal, -88.4% (active); in the assay with COLO 205 colon, -66.3% (active); with DU-145 prostate, -93.3% (active); with K-562 leukemia it was -18.8% (active). The growth was -86% (active) in the assay with MALME-3M melanoma; -86% (active) with MDA-MB-231 breast; -72% (active) in the assay on SF-268 CNS; -85.6% (active) with SF-295 CNS; -96.2% (active) in the assay on SF-539 CNS; -35.1% (active) with UACC-257 melanoma. In the assay with M14 melanoma, the growth is -57.3% (active).
In the case of `CCNC(=O)c1[nH]cc(-c2ccc(OC)cc2)c1-c1cc(OC)cc(OC)c1`, the growth with NCI-H23 lung was 91.9%; with NCI-H226 lung, 88.7%; in the assay with NCI-H322M lung, 97.7%; with HOP-62 NSCLC it was 97.5%; with NCI-H460 lung it was 99%; with HOP-92 NSCLC, 72.9%. The growth in the assay on NCI-H522 lung was 62.6%; in the assay with A549/ATCC NSCLC it was 91.3%; in the assay with 786-0 renal it was 95.6%; in the assay with COLO 205 colon, 105%; in the assay on DU-145 prostate, 108%; in the assay with K-562 leukemia, 45.1%. The growth in the assay on MALME-3M melanoma was 93%; in the assay on MDA-MB-231 breast, 82.1%; in the assay with SF-268 CNS, 96.7%; in the assay with SF-295 CNS, 96.7%; with SF-539 CNS, 99.2%; with UACC-257 melanoma, 103%. For the same molecule, the growth in the assay on M14 melanoma is 95.8%.
As for `Fc1ccc(C2CC(c3cccc(Nc4ccncc4)c3)=NN2c2cc(Cl)cc(Cl)c2)cc1` (stereo not drawn), the growth is 80.2% in the assay with NCI-H23 lung; 90.5% with NCI-H226 lung; 73% in the assay with NCI-H322M lung; 44.4% in the assay on HOP-62 NSCLC; -75.5% (active) in the assay on NCI-H460 lung; 58.3% with HOP-92 NSCLC. In addition, the growth is 73% in the assay with NCI-H522 lung; 29.1% with A549/ATCC NSCLC; 102% in the assay with 786-0 renal; -54.5% (active) with COLO 205 colon; 30.2% with DU-145 prostate; 0.115% (active) in the assay on K-562 leukemia. Besides, the growth is 15.3% with MALME-3M melanoma; 61.4% in the assay with MDA-MB-231 breast; 72.4% in the assay on SF-268 CNS; 63.3% with SF-295 CNS; 83% with SF-539 CNS; 85.9% in the assay with UACC-257 melanoma. In the assay on M14 melanoma, the growth was 104%.
Regarding `CCC(C)C(N)C(=O)NNc1n[nH]c(=S)n1N` (stereo not drawn), the growth was 102% in the assay on NCI-H23 lung; 101% with NCI-H226 lung; 105% with NCI-H322M lung; 105% in the assay with HOP-62 NSCLC; 103% in the assay on NCI-H460 lung; 97.6% with HOP-92 NSCLC. Besides, the growth is 89% with NCI-H522 lung; 102% in the assay with A549/ATCC NSCLC; 102% in the assay on 786-0 renal; 116% in the assay on COLO 205 colon; 109% with DU-145 prostate; 102% in the assay on K-562 leukemia. Besides, the growth with MALME-3M melanoma was 101%; in the assay with MDA-MB-231 breast, 101%; with SF-268 CNS, 98.2%; in the assay on SF-295 CNS it was 103%; in the assay on SF-539 CNS, 94.7%; in the assay with UACC-257 melanoma, 99.4%. In addition, the growth in the assay with M14 melanoma is 100%.
`COc1ccc(C(=O)/C=C/c2c(OC)cc(OC)cc2OC)c(OC)c1`: the growth in the assay with NCI-H23 lung was 26.1%; in the assay with NCI-H226 lung, 69.5%; in the assay with NCI-H322M lung, 56.2%; in the assay with HOP-62 NSCLC, 40.4%; in the assay with NCI-H460 lung, 8.76% (active); in the assay with HOP-92 NSCLC it was 31.5%. Moreover, the growth in the assay on NCI-H522 lung is -6.76% (active); in the assay with A549/ATCC NSCLC, 31.6%; in the assay with 786-0 renal, 26.2%; in the assay on COLO 205 colon it was 8.18% (active); with DU-145 prostate it was 18.3%; with K-562 leukemia, 18.5%. Further, the growth with MALME-3M melanoma is 3.17% (active); in the assay on MDA-MB-231 breast it was 44.4%; in the assay on SF-268 CNS, 36.5%; in the assay on SF-295 CNS it was 11.3%; in the assay on SF-539 CNS, 8.25% (active); in the assay on UACC-257 melanoma, 28.9%. Further, in the assay on M14 melanoma, the growth is 4.81% (active).
On to `Cc1cc(NC(=O)c2cnc(N3CCN(CCOCCOCCOCCOCCC(=O)N[C@H](C(=O)N4C[C@H](O)C[C@H]4C(=O)N[C@@H](C)c4ccc(-c5scnc5C)cc4)C(C)(C)C)CC3)cn2)c2ncccc2c1`, for which the growth in the assay with NCI-H23 lung was 4.34% (active); in the assay with NCI-H226 lung it was 1.46% (active); in the assay with NCI-H322M lung it was 35.6%; with HOP-62 NSCLC, 4.92% (active); in the assay on NCI-H460 lung, 7.54% (active); with HOP-92 NSCLC, 4.9% (active). For the same molecule, the growth in the assay on NCI-H522 lung was -15.6% (active); in the assay on A549/ATCC NSCLC it was 66.7%; with 786-0 renal, 29.9%; with COLO 205 colon, 47.1%; with DU-145 prostate, 35%; with K-562 leukemia, 6.65% (active). The growth was -31.7% (active) with MALME-3M melanoma; -61.6% (active) with MDA-MB-231 breast; 8.05% (active) with SF-268 CNS; -14.9% (active) in the assay on SF-295 CNS; -75.5% (active) in the assay on SF-539 CNS; -5.78% (active) in the assay on UACC-257 melanoma. Also, the growth in the assay on M14 melanoma is -33.7% (active).
